From PubChem BioAssay come the findings set out here.

Experiment [1] can be described thus: rapamycin-like changes in RPL19A-GFP expression – cell-based, S. cerevisiae, multiplex flow cytometry, primary screen (AID 1862; in the data active = percent of DMSO control GFP below about 86%;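 also: lower values mimic rapamycin by blocking the RPL19A rise seen in DMSO cells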). As to conditions: S. cerevisiae RPL19A-GFP strain, flow cytometry fluorescence, 3 h; at 10 µM; stronger effect = lower value. Background: A flow cytometer gives signals particle by particle.
Experiment [2] in a line: TOR pathway GLN3 branch reporter MEP2-GFP changes – S. cerevisiae, multiplex flow cytometry, primary screen (AID 1867;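 active = GFP response, as percent of the DMSO control, above the screen-wide mean plus 3 SD, about 139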;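 also: median GFP channel fluorescence of barcode-gated MEP2-GFP cells measured by flow cytometry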). As to conditions: S. cerevisiae MEP2-GFP strain, 3 h, at 10 µM, stronger effect = higher value, 100% means same as DMSO wells.
A short description of experiment [3]: TOR pathway RTG branch CIT2 reporter changes – S. cerevisiae, GFP fusion, multiplex flow cytometry, primary screen (AID 1870;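 active = percent response above a set limit, the screen-wide mean plus 3 SD, cut at about 130% in these data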;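 also: barcoded CIT2-GFP strain pooled with four other GFP strains with rapamycin as positive control; median GFP fluorescence per well over plate mean of DMSO wells so 100% = DMSO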). The settings on record: S. cerevisiae CIT2-GFP expression, 3 h, at 10 µM, stronger effect = higher value.
The nature of experiment [4]: TOR pathway LAP4-GFP level changes – S. cerevisiae, multiplex flow cytometry, primary screen (AID 1873;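 active = GFP signal, as percent of the solvent control, above the screen mean plus 3 SD, about 149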). The settings on record: S. cerevisiae LAP4-GFP expression, 3 h, at 10 µM, stronger effect = higher value.
A short description of experiment [5]: yeast AGP1-GFP level changes, GLN3 branch – cell-based, multiplex flow cytometry, S. cerevisiae, primary screen (AID 1887;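 active = GFP signal above the screen-wide mean plus 3 SD, that is over about 124.5% of the solvent control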;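 also: AGP1-GFP fusion strain of S. cerevisiae within a five-strain barcoded multiplex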). As to conditions: 3 h, at 10 µM, stronger effect = higher value.
The nature of experiment [6]: reduced mouse 2C T cell binding to pMHC/ICAM-1 vesicles – MLPCN validation set, flow cytometry, LFA-1/ICAM-1 modulator project, pilot screen (AID 2523).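 As to vesicle binding response: mean PE anti-B7-1 fluorescence of CD8+ cells relative to row control; 100% = QL9-loaded vesicles with DMSO vehicle in the same plate row.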 As to conditions: 2C mouse CD8+ T cells, at 7 µM, stronger effect = lower value; double positive events: measured here: CD8+/vesicle+ event percentage.
The target of experiment [7] is Integrin beta-1 (Homo sapiens) + Integrin alpha-4 (Homo sapiens) (UniProt P13612+P05556). The experiment in a line: alpha4beta1 integrin LIBS antibody binding reduction – U937 cells, HUTS-21 mAb, flow cytometry, validation set, VLA-4 allosteric modulator project, pilot screen (AID 2674;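 active = inhibition above 50%, about 3 SD of the validation set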;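 also: antibody binding induced by the VLA-4 ligand LDV present at three times its Kd; 0% = LDV ligand with antibody and no compound and 100% = antibody without LDV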). The settings on record: HUTS-21 LIBS mAb binding, at 6.7 µM, stronger effect = higher value, binding induced by LDV ligand.
Sequence of Integrin beta-1 (Homo sapiens) + Integrin alpha-4 (Homo sapiens) (P05556 whole entry, looked up): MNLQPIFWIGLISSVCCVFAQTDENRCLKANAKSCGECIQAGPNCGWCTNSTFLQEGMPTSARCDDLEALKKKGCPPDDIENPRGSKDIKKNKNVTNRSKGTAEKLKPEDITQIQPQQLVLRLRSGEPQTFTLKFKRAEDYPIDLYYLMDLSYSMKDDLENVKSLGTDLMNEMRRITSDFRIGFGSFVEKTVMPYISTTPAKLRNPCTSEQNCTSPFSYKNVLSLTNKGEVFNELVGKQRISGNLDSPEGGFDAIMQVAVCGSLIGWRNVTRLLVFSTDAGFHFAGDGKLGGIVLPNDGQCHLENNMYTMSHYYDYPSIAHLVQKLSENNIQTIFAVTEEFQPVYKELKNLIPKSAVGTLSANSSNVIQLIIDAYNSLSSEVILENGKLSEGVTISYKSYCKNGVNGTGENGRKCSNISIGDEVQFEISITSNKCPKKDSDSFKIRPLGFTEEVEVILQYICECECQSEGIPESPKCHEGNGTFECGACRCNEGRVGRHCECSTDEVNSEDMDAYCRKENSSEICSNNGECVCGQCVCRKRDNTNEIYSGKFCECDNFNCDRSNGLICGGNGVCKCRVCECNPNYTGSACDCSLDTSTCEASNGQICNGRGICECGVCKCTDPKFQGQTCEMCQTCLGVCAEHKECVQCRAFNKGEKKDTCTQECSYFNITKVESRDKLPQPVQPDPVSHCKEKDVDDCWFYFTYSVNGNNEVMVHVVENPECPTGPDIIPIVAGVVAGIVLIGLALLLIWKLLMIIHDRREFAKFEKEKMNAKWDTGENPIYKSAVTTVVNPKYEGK
Sequence of Integrin beta-1 (Homo sapiens) + Integrin alpha-4 (Homo sapiens) (P13612 whole entry, looked up): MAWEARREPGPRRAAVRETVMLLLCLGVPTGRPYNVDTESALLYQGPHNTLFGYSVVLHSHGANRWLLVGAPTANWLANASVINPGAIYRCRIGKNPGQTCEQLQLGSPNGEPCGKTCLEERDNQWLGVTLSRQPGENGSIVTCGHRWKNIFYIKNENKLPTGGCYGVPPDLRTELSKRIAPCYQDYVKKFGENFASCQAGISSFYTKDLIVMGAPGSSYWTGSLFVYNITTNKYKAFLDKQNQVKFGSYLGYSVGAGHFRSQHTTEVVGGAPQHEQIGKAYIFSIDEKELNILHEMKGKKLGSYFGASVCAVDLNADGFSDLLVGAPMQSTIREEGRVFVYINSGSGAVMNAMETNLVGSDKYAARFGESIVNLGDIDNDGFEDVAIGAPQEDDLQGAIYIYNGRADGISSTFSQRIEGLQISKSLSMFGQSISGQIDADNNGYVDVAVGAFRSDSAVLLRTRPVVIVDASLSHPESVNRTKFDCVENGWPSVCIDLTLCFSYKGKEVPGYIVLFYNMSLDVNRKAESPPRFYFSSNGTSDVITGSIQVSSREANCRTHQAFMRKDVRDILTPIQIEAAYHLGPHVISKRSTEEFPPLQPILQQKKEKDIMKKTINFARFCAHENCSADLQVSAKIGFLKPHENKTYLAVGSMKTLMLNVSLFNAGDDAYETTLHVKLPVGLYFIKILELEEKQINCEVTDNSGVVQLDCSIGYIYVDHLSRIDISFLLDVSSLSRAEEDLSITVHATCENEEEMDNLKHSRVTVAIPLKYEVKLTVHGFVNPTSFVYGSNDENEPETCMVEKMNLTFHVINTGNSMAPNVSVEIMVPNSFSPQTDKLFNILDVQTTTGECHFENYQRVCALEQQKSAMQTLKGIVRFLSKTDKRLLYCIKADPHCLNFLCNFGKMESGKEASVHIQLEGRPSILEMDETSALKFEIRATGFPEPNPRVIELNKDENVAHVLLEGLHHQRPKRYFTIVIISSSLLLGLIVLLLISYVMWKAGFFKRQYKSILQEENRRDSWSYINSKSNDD

Experiment [8] can be described thus: calorie-restriction mimetic ROS inhibitors, yeast – validation compound set, pilot screen (AID 2706;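 active = superoxide response below 65% of plate, a cut near 3 SD across the whole screen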;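 also: yeast exposed to compound for one week at 30 degrees C before staining; 100% = mean of all compound wells on the same plate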). The settings on record: S. cerevisiae aging, superoxide DHE fluorescence; at 10 µM, stronger effect = lower value.
Experiment [9] deals with Beta-adrenergic receptor kinase 1 (Homo sapiens) (UniProt P25098). The experiment in a line: GRK2 binders displacing RNA aptamer, biochemical, validation, human GRK2, bead flow cytometry (AID 488806;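 active = aptamer binding inhibition above 30%, about 3 SD of noise from non-fluorescent compounds; inactive = inhibition at or below 30%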). The settings on record: bead-bound GRK2, FAM-aptamer displacement, at 10 µM, stronger effect = higher value.
Sequence of Beta-adrenergic receptor kinase 1 (Homo sapiens) (P25098 whole entry, looked up): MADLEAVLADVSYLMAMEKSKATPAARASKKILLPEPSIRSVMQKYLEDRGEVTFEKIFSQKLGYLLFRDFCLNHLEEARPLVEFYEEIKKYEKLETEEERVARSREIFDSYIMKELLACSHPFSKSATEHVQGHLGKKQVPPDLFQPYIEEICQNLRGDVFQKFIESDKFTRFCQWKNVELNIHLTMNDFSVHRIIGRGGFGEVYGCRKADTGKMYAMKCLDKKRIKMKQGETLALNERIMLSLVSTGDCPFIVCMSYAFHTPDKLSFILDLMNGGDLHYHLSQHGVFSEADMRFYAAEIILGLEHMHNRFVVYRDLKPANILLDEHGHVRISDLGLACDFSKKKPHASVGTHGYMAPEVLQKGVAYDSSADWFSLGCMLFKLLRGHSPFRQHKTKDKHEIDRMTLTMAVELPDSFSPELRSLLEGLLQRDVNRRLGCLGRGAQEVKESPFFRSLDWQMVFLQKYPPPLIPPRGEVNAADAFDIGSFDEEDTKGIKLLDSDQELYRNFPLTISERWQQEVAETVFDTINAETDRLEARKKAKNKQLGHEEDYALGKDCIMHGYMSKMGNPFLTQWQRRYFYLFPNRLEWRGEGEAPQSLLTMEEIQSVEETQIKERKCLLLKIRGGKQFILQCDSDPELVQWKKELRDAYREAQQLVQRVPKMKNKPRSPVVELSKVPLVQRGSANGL
Experiment [10] has as its target AP-2 complex subunit beta (Homo sapiens) (UniProt P63010). The experiment in a line: beta-arrestin/AP2 interaction blockers – biochemical, validation set, GST-AP2 beads, flow cytometry, pilot screen (AID 504541;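 active = inhibition above 54%, about 3 SD of non-fluorescent compounds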;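 also: AP2 carries R879A mutation and is captured from E. coli lysate; bead-bound FITC arrestin peptide fluorescence measuring arrestin peptide binding to AP2; 0% = DMSO wells and 100% = excess unlabeled arrestin peptide control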). The settings on record: FITC arrestin peptide, at 10 µM, stronger effect = higher value, AP2 beta2 appendage fragment, R879A mutant.
Experiment [11] in a line: cytosolic pH regulators acting via V-ATPase – S. cerevisiae, pHLuorin, HTS validation (AID 504600; in the data active = response above about 15%;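 also: plate controls were DMSO for no effect and reference compound for full effect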). As to conditions: V-ATPase proton transport, at 10 µM, stronger effect = higher value.
Experiment [12] deals with anti-desmoglein-3 scFv antibody binding to human DSG3. The experiment in a line: blockers of pathogenic pemphigus antibody–desmoglein-3 binding – biochemical, validation compound set, bead-based, flow cytometry, pilot screen (AID 588368;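 active = binding below the plate cutoff, the plate median minus 3 SD, with a reading above zero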;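 also: signal is the median channel fluorescence of bead-bound GFP antibody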). The settings on record: Protein G beads, DSG3-Fc, scFv-GFP binding, at 10 µM, stronger effect = lower value.
Experiment [13] is described as follows: Nile Red efflux blockade in pump-expressing yeast – validation compound set, multiplex, phenotypic, pilot screen (AID 588506;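 active = efflux inhibition above 0.42, the validation set average plus 4 SD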;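 also: Nile Red retained in cells so higher fluorescence means more efflux inhibition; 0 = negative control wells and 1 = enniatin B 25 µM full block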). As to conditions: S. cerevisiae pump-expressing triplex, Nile Red efflux flow cytometry; at 10 µM; stronger effect = higher value; the pumps come from Candida albicans.
Experiment [14] has as its target ATP-binding cassette sub-family B member 6 (Homo sapiens) (UniProt Q9NP58). The experiment in a line: blockers of ABCB6-driven porphyrin uptake – K562-ABCB6 cells, flow cytometry, validation set, pilot screen (AID 588550;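 active = inhibition above the screen-wide mean plus 3 SD, about 51%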;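 also: 0% = DMSO wells and 100% = benzethonium chloride 70 µM positive control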). As to conditions: K562-ABCB6 porphyrin accumulation, 1 h, at 10 µM, stronger effect = higher value.
The nature of experiment [15]: AML differentiation inducers, ER-HoxA9 marrow cells – cell-based, GFP/MAC1 double positive, flow cytometry, validation set, primary screen (AID 588685;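 active = differentiation response of at least 50%, scaled between solvent and reference control, from cells with both markers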;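 also: compound exposure lasts four days before antibody staining and flow analysis; 0% = DMSO wells and 100% = 5 µM fulvestrant positive control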). The settings on record: stronger effect = higher value, normalized: vehicle 0, fulvestrant 100.

Inconclusive results are not listed. Calls of active or inactive are those of the source.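 The calls were made as follows, unless noted: active = response below a set limit, under 55% cells CD8-positive and vesicle-bound, and CD8 cells' 90th-percentile brightness under 279; inactive = the rest.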

Sequence of ATP-binding cassette sub-family B member 6 (Homo sapiens) (Q9NP58 whole entry, looked up): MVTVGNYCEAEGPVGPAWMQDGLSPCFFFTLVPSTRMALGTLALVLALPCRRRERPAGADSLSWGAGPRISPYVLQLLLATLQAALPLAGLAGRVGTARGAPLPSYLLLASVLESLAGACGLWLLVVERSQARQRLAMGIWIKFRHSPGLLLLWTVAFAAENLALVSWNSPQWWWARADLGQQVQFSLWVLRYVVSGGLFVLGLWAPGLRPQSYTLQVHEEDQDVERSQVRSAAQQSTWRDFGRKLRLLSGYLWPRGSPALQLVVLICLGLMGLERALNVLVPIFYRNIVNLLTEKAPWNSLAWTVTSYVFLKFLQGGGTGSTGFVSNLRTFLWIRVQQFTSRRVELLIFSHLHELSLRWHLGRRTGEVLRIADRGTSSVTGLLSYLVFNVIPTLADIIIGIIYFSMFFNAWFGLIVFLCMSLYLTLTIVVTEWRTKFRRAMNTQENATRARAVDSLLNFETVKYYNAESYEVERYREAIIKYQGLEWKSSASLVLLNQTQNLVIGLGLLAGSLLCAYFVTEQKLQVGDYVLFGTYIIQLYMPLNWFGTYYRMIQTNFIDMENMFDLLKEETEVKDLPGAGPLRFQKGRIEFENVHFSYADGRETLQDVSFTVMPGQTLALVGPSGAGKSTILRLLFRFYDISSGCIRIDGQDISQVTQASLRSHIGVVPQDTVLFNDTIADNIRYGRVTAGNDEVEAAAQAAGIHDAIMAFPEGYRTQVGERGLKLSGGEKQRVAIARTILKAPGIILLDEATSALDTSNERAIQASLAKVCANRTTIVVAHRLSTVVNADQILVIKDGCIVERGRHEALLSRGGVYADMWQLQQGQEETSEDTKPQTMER
Sequence of AP-2 complex subunit beta (Homo sapiens) (P63010 whole entry, looked up, the tested form may be a part, one chain of several): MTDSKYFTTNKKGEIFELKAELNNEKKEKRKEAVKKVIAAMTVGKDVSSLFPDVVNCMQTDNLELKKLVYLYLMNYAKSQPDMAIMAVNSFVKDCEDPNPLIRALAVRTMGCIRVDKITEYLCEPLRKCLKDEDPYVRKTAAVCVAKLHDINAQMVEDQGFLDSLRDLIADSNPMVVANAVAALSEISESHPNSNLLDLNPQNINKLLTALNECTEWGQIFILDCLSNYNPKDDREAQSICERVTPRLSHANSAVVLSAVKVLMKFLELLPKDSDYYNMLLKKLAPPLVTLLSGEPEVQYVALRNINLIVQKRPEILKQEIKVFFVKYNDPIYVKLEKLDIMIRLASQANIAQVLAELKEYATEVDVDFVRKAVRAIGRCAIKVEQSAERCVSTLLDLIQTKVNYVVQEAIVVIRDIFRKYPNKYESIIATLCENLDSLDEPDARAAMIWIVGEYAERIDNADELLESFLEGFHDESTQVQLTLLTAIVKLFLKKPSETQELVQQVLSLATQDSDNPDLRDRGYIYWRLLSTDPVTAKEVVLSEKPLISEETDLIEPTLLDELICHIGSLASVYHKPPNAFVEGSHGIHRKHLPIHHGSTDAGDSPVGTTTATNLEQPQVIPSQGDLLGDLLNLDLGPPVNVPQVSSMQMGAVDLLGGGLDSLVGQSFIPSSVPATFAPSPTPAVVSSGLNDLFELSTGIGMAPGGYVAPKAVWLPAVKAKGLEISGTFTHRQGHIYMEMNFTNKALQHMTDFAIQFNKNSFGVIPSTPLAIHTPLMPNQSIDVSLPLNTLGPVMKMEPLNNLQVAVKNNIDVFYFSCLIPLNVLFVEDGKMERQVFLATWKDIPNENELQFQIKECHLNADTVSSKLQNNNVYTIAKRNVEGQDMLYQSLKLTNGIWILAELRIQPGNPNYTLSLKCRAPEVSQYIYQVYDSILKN

A word on the inhibition: it is the drop in the measured response relative to a control, in per cent. Take `O=C1OC(c2ccc(O)cc2)(c2ccc(O)cc2)c2ccccc21`: the percent of DMSO control GFP in [1] is 97.1% (inactive). Moreover, the figures for the GFP response vs DMSO in [2] and in experiment [4] were 102% (inactive) and 103% (inactive), respectively. Moreover, the percent response of DMSO control in experiment [3] was 101% (inactive). In [5], the GFP response, % of DMSO was 100% (inactive). This compound displayed a double positive events in experiment [6] of 62.5%. In experiment [6], the vesicle binding response is 180% (inactive). The inhibition is 9.09% (inactive) in [7], 28% (inactive) in [10] and 6% (inactive) in experiment [14]. Moreover, in experiment [8], the superoxide response (% of plate) is 99.3% (inactive). Also, in experiment [9], the aptamer binding inhibition is 1% (inactive). In [11], the response was -0.84% (inactive). For the same compound, the binding (% of control) in experiment [12] was 103% (inactive). The efflux inhibition (fraction of control) in [13] was -0.12 (inactive). In addition, the differentiation response in experiment [15] is -24.4% (inactive).
`COC(=O)CN1CC(=O)N(c2ccccc2)C1=S`: in experiment [1], the percent of DMSO control GFP is 101% (inactive). Also, the values for the GFP response vs DMSO in experiment [2] and in [4] were 106% (inactive) and 100% (inactive), respectively. Further, the percent response of DMSO control in [3] was 97.9% (inactive). For the same compound, the GFP response, % of DMSO in [5] is 95.8% (inactive). This compound displayed a double positive events in experiment [6] of 59.2%. Also, in [6], the vesicle binding response is 171% (inactive). For the same compound, the inhibition in [7] was 6.29% (inactive); in [10], 9.42% (inactive); in experiment [14], -19% (inactive). Also, in experiment [8], the superoxide response (% of plate) is 97.2% (inactive). For the same compound, the aptamer binding inhibition in experiment [9] is 1% (inactive). In [11], the response was 4.12% (inactive). In addition, the binding (% of control) in [12] is 106% (inactive). Also, the efflux inhibition (fraction of control) in experiment [13] was 0.22 (inactive). In addition, the differentiation response in experiment [15] is 6.26% (inactive).
For `CC(=O)Nc1ccc(OS(=O)(=O)c2c(C)cc(C)cc2C)cc1`, the percent of DMSO control GFP in experiment [1] was 99% (inactive). Further, the GFP response vs DMSO was 92.8% (inactive) in experiment [2] and 96.4% (inactive) in experiment [4]. Also, the percent response of DMSO control in [3] was 98.8% (inactive). The GFP response, % of DMSO in experiment [5] is 86.7% (inactive). Further, in experiment [6], the double positive events is 47.1%. The vesicle binding response in experiment [6] was 166% (inactive). Further, the inhibition in experiment [7] was 10.9% (inactive); in experiment [10], -5.36% (inactive); in [14] it was 8% (inactive). Also, in experiment [8], the superoxide response (% of plate) is 99.6% (inactive). The aptamer binding inhibition in experiment [9] was -1% (inactive). In [11], the response is 0.9% (inactive). The binding (% of control) in experiment [12] was 102% (inactive). For the same compound, the efflux inhibition (fraction of control) in experiment [13] is -0.2 (inactive). The differentiation response in experiment [15] is -18% (inactive).
Consider `CC1=CC(C)(C)N2C(=O)C3(NCCc4c3[nH]c3ccccc43)c3cc(C)cc1c32` (stereo not given), for which, in experiment [1], the percent of DMSO control GFP was 103% (inactive). For the same compound, the GFP response vs DMSO in experiment [2] was 98.9% (inactive); in experiment [4] it was 82.3% (inactive). Also, the percent response of DMSO control in experiment [3] was 99.8% (inactive). Further, the GFP response, % of DMSO in [5] was 93.6% (inactive). This compound showed a double positive events in experiment [6] of 63%. For the same compound, the vesicle binding response in [6] was 162% (inactive). Further, the inhibition in experiment [7] is 22.1% (inactive); in [10], -4.18% (inactive); in experiment [14] it was 4% (inactive). Also, the superoxide response (% of plate) in [8] was 97.3% (inactive). For the same compound, the aptamer binding inhibition in experiment [9] was -3% (inactive). In addition, the response in [11] was 3.88% (inactive). Also, in experiment [12], the binding (% of control) was 104% (inactive). In addition, in [13], the efflux inhibition (fraction of control) is 0.41 (inactive). For the same compound, in [15], the differentiation response is -5.05% (inactive).
For `C[C@]12CC[C@H]3C(=CCc4cc(O)ccc43)[C@@H]1CCC2=O`, the percent of DMSO control GFP in [1] was 101% (inactive). Also, the figures for the GFP response vs DMSO in experiment [2] and in experiment [4] were 94.8% (inactive) and 110% (inactive), respectively. The percent response of DMSO control in experiment [3] is 90% (inactive). Also, the GFP response, % of DMSO in [5] was 92.1% (inactive). Also, in [6], the double positive events was determined as 59.4%. For the same compound, in experiment [6], the vesicle binding response is 172% (inactive). The inhibition in [7] is 7.22% (inactive); in experiment [10], 2.28% (inactive); in [14] it was 4% (inactive). In [8], the superoxide response (% of plate) was 102% (inactive). Further, in [9], the aptamer binding inhibition was 7% (inactive). Further, the response in experiment [11] was -1.47% (inactive). The binding (% of control) in experiment [12] is 103% (inactive). For the same compound, in experiment [13], the efflux inhibition (fraction of control) is 0.25 (inactive). Also, the differentiation response in experiment [15] was 1.41% (inactive).
